The subject of assay [1] is XIP peptide (Xip251-270) binding. The experiment in a line: small-molecule binders of XIP peptide, primary screen, biochemical, small-molecule microarray, fluorescence 635/667 nm, 0.1 µg/mL protein (AID 1182). As to conditions: fluorescent protein binding, 635 nm, higher = more signal, called active from +8 up or from −8 down.
Another assay deals with XIP peptide (Xip251-270). The experiment in a line: small-molecule binders of XIP peptide, primary screen, biochemical, small-molecule microarray, fluorescence 635/667 nm, 0.5 µg/mL protein (AID 1183). As to conditions: small-molecule microarray binding, fluorescence 635 nm; higher = more signal.
The nature of assay [2]: Plasmodium falciparum growth inhibition, primary screen, strain 3D7, DAPI fluorescence, 100 nL (AID 1184).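 Note: parasites grown inside human red blood cells in medium with human serum.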 The settings on record: P. falciparum 3D7 growth, 3 d, higher = more signal.
The target in assay [3] is Homeobox protein Hox-A13 (Mus musculus) (UniProt Q62424). Briefly: inhibitors of HoxA13-DNA binding, primary screen, biochemical, fluorescence polarization, labeled oligonucleotide (AID 1185). As to conditions: 15 min, higher = more signal, called active from +8 up or from −8 down. Background: Polarisation of emitted light reports the rotation of a fluorescent probe.
Chain of Homeobox protein Hox-A13 (Mus musculus) (Q62424 whole entry, looked up): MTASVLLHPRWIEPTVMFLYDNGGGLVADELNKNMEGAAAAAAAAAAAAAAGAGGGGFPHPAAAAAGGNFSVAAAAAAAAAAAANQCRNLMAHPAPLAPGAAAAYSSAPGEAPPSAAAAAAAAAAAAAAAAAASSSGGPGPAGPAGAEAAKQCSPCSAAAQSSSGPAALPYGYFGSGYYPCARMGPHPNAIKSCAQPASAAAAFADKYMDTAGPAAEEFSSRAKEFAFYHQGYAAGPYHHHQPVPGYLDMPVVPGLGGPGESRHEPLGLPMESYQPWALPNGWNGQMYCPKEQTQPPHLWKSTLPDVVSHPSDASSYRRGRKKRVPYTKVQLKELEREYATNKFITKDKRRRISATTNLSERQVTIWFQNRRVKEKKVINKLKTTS
A short description of assay [4]: inhibitors of hydroxyurea-induced Chk1 phosphorylation, primary screen, imaging, HeLa, phospho-Chk1 antibody, percent positive cells (AID 1186). As to conditions: hydroxyurea-induced phospho-Chk1 immunofluorescence imaging, higher = more signal.
Assay [5] in a line: inhibitors of hydroxyurea-induced Chk1 phosphorylation, primary screen, imaging, HeLa, phospho-Chk1 nuclear intensity (AID 1187). As to conditions: hydroxyurea-induced phospho-Chk1 immunofluorescence imaging, higher = more signal.

The structures appear in SMILES notation. The source made the active and inactive calls. Unless noted, the rule behind the calls is not given here.

For the compound `C=C(CCCC)/C(=C/C[C@@H](OC(=O)c1ccncc1)c1ccc(OCCO)cc1)c1cc(C(=O)OC)ccc1OC`, the composite z-score was 0.35 (inactive) in assay [1] and 0.565 in the assay with XIP peptide (Xip251-270). The z-score is -2.8 in assay [2], -3.62 (inactive) in assay [3], -0.377 (inactive) in assay [4] and 0.106 (inactive) in assay [5].

Regarding `CC1CC/C=C\[C@H]2OC34C=CCN(C(C)(C)C)C(=O)[C@H]3N(CCO)C(=O)[C@@H]4C2C(=O)O1` (some centres not stated), the composite z-score in assay [1] is -0.892 (inactive); in the assay on XIP peptide (Xip251-270), 0.833. Moreover, the z-score was -0.162 in assay [2], -5.01 (inactive) in assay [3], -0.878 (inactive) in assay [4] and -0.798 (inactive) in assay [5].

On to `C=CCOC(=O)[C@@H]1[C@H]2C(=O)O[C@H](c3ccccc3)[C@H](c3ccccc3)N2[C@H](c2ccc(OCCOC(=O)[C@H]3C[C@H]4C(=O)N5CCC[C@H]5C(=O)N4[C@H]3c3ccc(O)cc3)cc2)[C@@]12C(=O)Nc1ccc(I)cc12`, for which the figures for the composite z-score (in assay [1]; with XIP peptide (Xip251-270)) were 1.93 (inactive) and 0.833, respectively. Also, the z-score in assay [2] is -1.56; in assay [3], 1.53 (inactive); in assay [4], -0.0415 (inactive); in assay [5], 0.0454 (inactive).

For `CCOC(=O)C1=C[C@@H](C(C)(C)C)N(S(=O)(=O)c2ccc(C)cc2)[C@H]1c1ccc(F)cc1`, the values for the composite z-score (in assay [1]; with XIP peptide (Xip251-270)) were 0.475 (inactive) and 0.106, respectively. Moreover, the z-score in assay [2] was -1.92; in assay [3], -0.636 (inactive); in assay [4] it was -0.324 (inactive); in assay [5] it was -0.725 (inactive).

On to `CN1C(=O)C2C=CC(C(O)C3CC=CCC3)N(N(c3ccccc3)c3ccccc3)C2C1=O` (configuration not stated), for which the results for the composite z-score (in assay [1]; with XIP peptide (Xip251-270)) were 0.241 (inactive) and -0.283, respectively. Further, the z-score in assay [2] is -0.201; in assay [3], -1.18 (inactive); in assay [4], 0.451 (inactive); in assay [5], 0.0168 (inactive).

In the case of `C=C[C@H](OC)[C@@H](OC(=O)Nc1ccc(OC)cc1)c1ccc(O)c(F)c1`, the composite z-score in assay [1] is -0.0346 (inactive); in the assay with XIP peptide (Xip251-270), -0.893. The z-score in assay [2] is -0.343; in assay [3], -3.1 (inactive); in assay [4], 0.495 (inactive); in assay [5] it was 0.76 (inactive).

For `COC(=O)[C@@]1(Cc2ccc(OC)cc2)[C@H]2c3cc(C(=O)N4CCCC4)n(Cc4ccc(C)c(F)c4F)c3C[C@H]2CN1C(=O)c1ccccc1`, the composite z-score is 0.128 (inactive) in assay [1] and 0.715 in the assay with XIP peptide (Xip251-270). In addition, the z-score in assay [2] was -1.12; in assay [3], -0.498 (inactive); in assay [4], -0.0213 (inactive); in assay [5] it was -0.423 (inactive).

With `CC(=O)NCCCC[C@@H]1NC(=O)[C@@H]2C[C@H](C(=O)NCCCCCNC(=O)CS)[C@H](c3cccc(OCCO)c3)N2C1=O`, the composite z-score is 1.84 (inactive) in assay [1] and 0.471 in the assay on XIP peptide (Xip251-270). In addition, the z-score was 0.246 in assay [2], -3.21 (inactive) in assay [3], -0.224 (inactive) in assay [4] and -0.27 (inactive) in assay [5].

As for `CCOC(=O)C[C@H]1[C@H](OC(=O)c2ccc(C(=O)c3ccccc3)cc2)[C@@H](NC(=O)c2ccc3ccccc3n2)c2cc(OCCCO)ccc2N1C(=O)c1ccccc1`, the composite z-score is -0.021 (inactive) in assay [1] and 0.545 in the assay with XIP peptide (Xip251-270). Moreover, the z-score in assay [2] was -0.894; in assay [3] it was -1.37 (inactive); in assay [4] it was 0.645 (inactive); in assay [5], 0.334 (inactive).

`COCCCNC(=O)[C@@H]1c2ccccc2C(=O)N(Cc2ccccc2Cl)[C@H]1c1ccc(CO)cc1`: the composite z-score in assay [1] was 0.432 (inactive); in the assay on XIP peptide (Xip251-270), 0.0699. In addition, the z-score in assay [2] was 0.652; in assay [3], -2.2 (inactive); in assay [4], -0.57 (inactive); in assay [5] it was -0.352 (inactive).

Turning to `CCC(CC)C(O)C1C=CC2C(=O)NC(=O)C2N1Nc1ccccn1` (configuration not stated), the composite z-score in assay [1] was -0.471 (inactive); with XIP peptide (Xip251-270) it was 0.579. The z-score in assay [2] is -0.3; in assay [3], -0.375 (inactive); in assay [4] it was 0.933 (inactive); in assay [5], 0.481 (inactive).

With `CCCCCCc1nc(-c2cc(C)c(OC)c(C)c2)cc2c1[Si](C(C)C)(C(C)C)OC2`, the composite z-score in assay [1] is -0.267 (inactive); in the assay with XIP peptide (Xip251-270) it was -0.191. Besides, the z-score was -2.34 in assay [2], -0.772 (inactive) in assay [3], -0.157 (inactive) in assay [4] and -0.188 (inactive) in assay [5].

On to `COCCOC(=O)N1C(=O)[C@@]2(c3cc(C#CCC(C(=O)OC)C(=O)OC)ccc31)[C@H](C(=O)N1CCN(c3ncccn3)CC1)[C@H]1C(=O)O[C@H](c3ccccc3)[C@H](c3ccccc3)N1[C@@H]2c1ccccc1OCCO`, for which the values for the composite z-score (in assay [1]; in the assay with XIP peptide (Xip251-270)) were 0.171 (inactive) and 0.679, respectively. For the same compound, the z-score in assay [2] is -2.03; in assay [3] it was -0.504 (inactive); in assay [4], 0.0845 (inactive); in assay [5], 0.176 (inactive).

As for `CC(C)C(=C=CC[C@@H](O)c1ccc(OCCO)cc1)C[C@@H](O)COCc1ccccc1`, the composite z-score in assay [1] is 0.372 (inactive); in the assay on XIP peptide (Xip251-270), 0.195. The z-score in assay [2] is -2.45; in assay [3], -3.75 (inactive); in assay [4], -1.27 (inactive); in assay [5], -0.437 (inactive).

As to `COc1ccc([Si](C)(C)[C@H]2[C@H](CCO)O[C@@]3(C(=O)N(Cc4ccc(N(C=O)c5ccccc5)cc4)c4ccccc43)[C@@H]2C)cc1`, the composite z-score was 0.381 (inactive) in assay [1] and 0.282 in the assay with XIP peptide (Xip251-270). The z-score in assay [2] was -1.93; in assay [3], -0.824 (inactive); in assay [4], 1.27 (inactive); in assay [5] it was -0.123 (inactive).

For `CCCC[C@H]1OB(O)C[C@H]2C1=C(COC)C[C@H]1C(=O)N(C)C(=O)[C@H]12`, the composite z-score in assay [1] was -0.267 (inactive); in the assay with XIP peptide (Xip251-270), -0.0711. In addition, the z-score was 1.5 in assay [2], -9 (active) in assay [3], 0.534 (inactive) in assay [4] and 0.312 (inactive) in assay [5].

For the compound `O=C(c1ccccc1)N1Cc2ccccc2C[C@@]2(COC(c3ccc(OCCCO)cc3)=N2)C1=O`, the composite z-score is 1.45 (inactive) in assay [1] and 0.751 with XIP peptide (Xip251-270). Moreover, the z-score in assay [2] was -2.26; in assay [3], -4.77 (inactive); in assay [4], -0.221 (inactive); in assay [5], 0.159 (inactive).

The values above are taken from PubChem BioAssay.
